Calls of active or inactive are those of the source. Where a call stands in place of a potency, no number is given. The call rests on the fitted dose curve; in most records, active means well fitted curve in the direction sought with a large enough effect in the repeat runs; inconclusive means weak or mixed curves; inactive means flat fitted curve, though single readings scatter. Starred links: 1 amine or outer side, 2 acyl side, 3 side chain; linkers in the order of their positions; H or OH if unused. Positions of bridges follow the written chain, without caps; N, C: chain ends. Non-standard residues stand in square brackets, D forms with d. Residues, ends and D or L forms follow the SMILES beside them. *: point of attachment. X5 = NC1=N[C@@H]([C@H](N[*:1])C(=O)[*:2])C[C@H](O)N1; ΔAla(Z-3-ureido) = NC(=O)N/C=C(\N)C(=O)O; β3hOrn = NCCC[C@H](N)CC(=O)*; Orn = NCCC[C@H](N)C(=O)O; Dap = NC[C@H](N)C(=O)O; Mpa = O=C(O)CCS
test: qHTS assay to test for compound auto fluorescence at 460 nm (blue) in HEK293 cells (AID 720678); details: blue autofluorescence 405/460 nm; series mostly up to 46 µM
Outline: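 Blue-channel (Ex/Em 405/460 nm) intensity measured in HEK293 cultures after overnight compound exposure at 37C; signal expressed relative to triamterene. Cells plated 2,000 per well in 10% dialyzed FBS medium and allowed 4-5 hr to attach.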

| Compound | Potency |
| --- | --- |
| COCC1=C(C(=O)OC(C)OC(=O)OC(C)C)N2C(=O)[C@@H](NC(=O)/C(=N\OC)c3csc(N)n3)[C@H]2SC1 (some centres undefined) | inactive |
| CO[C@@H]1[C@@H](O[C@@H]2O[C@H](C)[C@@H](O[C@H]3C[C@@](C)(O)[C@@H](OC(=O)CC(C)C)[C@H](C)O3)[C@H](N(C)C)[C@H]2O)[C@@H](CC=O)C[C@@H](C)[C@@H](O)/C=C/C=C/C[C@@H](C)OC(=O)C[C@H]1O | inactive |
| CC(=O)O[C@H]1C[C@@H]2CC[C@@H]3[C@H](CC[C@@]4(C)[C@H]3C[C@H](N3CC[N+](C)(C)CC3)[C@@H]4OC(C)=O)[C@@]2(C)C[C@@H]1N1CC[N+](C)(C)CC1 | inactive |
| NCCC[C@H](N)CC(=O)N[C@H]1CNC(=O)[C@H]([C@H]2C[C@H](O)NC(N)=N2)NC(=O)/C(=C/NC(N)=O)NC(=O)[C@H](CO)NC(=O)[C@H](CO)NC1=O (β3hOrn-[Dap]SS[ΔAla(Z-3-ureido)][X5]; lactam 1-C) | inactive |
| CCOc1ccc(C[C@H]2NC(=O)CCSSC[C@@H](C(=O)N3CCC[C@H]3C(=O)N[C@@H](CCCN)C(=O)NCC(N)=O)NC(=O)[C@H](CC(N)=O)NC(=O)[C@H]([C@@H](C)O)NC(=O)[C@H]([C@@H](C)CC)NC2=O)cc1 ([Mpa][dY](Et)ITNCP[Orn]G-NH2; disulfide 1-6) | inactive |
| O=P(O)(O)C(O)(Cc1cnc2ccccn12)P(=O)(O)O | inactive |
| OCC(O)COc1ccc(Cl)cc1 (centres undefined) | inactive |
| CCCCCCCCCCCCCCCC(=O)OC[C@@H](NC(=O)C(Cl)Cl)[C@H](O)c1ccc([N+](=O)[O-])cc1 | inactive |
| NC(=O)Oc1ccc(Cc2ccccc2)cc1 | inactive |
| CCCC(CCC)C(N)=O | inactive |
| CC1CC(OC(=O)C(O)c2ccccc2)CC(C)(C)C1 (centres undefined) | inactive |
| OC(CN1CCCCC1)c1cc(-c2ccccc2)on1 (centres undefined) | inactive |
| CCC(c1ccccc1)c1noc(CCN(CC)CC)n1 (centres undefined) | inactive |
| O=S(O)CNc1ccc(S(=O)(=O)c2ccc(NCS(=O)O)cc2)cc1 | inactive |
| C=CCN1CCCC1CNC(=O)c1cc(S(N)(=O)=O)cc(OC)c1OC (centres undefined) | inactive |
| CCCCCCCCCCCCCCCCCC(=O)OCCO | inactive |
| CCCCCCCCCCCCCCCCCCCCCC(=O)Nc1ccn([C@@H]2O[C@H](CO)[C@@H](O)[C@@H]2O)c(=O)n1 | inactive |

| Compound | Potency |
| --- | --- |
| CCCCOC(=O)C(=O)Nc1cccc(-c2nn[nH]n2)c1 | inactive |
| CCOC(=O)[C@H](CCc1ccccc1)N[C@H]1CCCN2CCC[C@@H](C(=O)O)N2C1=O | inactive |
| CC(C)CN(C[C@@H](O)[C@H](Cc1ccccc1)NC(=O)O[C@@H]1CCOC1)S(=O)(=O)c1ccc(N)cc1 | inactive |
| O.O=C([O-])CC([S-])C(=O)[O-].[Au+].[Na+].[Na+] (centres undefined) | inactive |
| O=P(O)(O)C(Sc1ccc(Cl)cc1)P(=O)(O)O | inactive |
| O=C(CCCN1CCC(C(=O)c2ccc(F)cc2)CC1)c1ccc(F)cc1 | inactive |
| C[C@H]1C[C@H]2[C@@H]3CCC4=CC(=O)C=C[C@]4(C)[C@@]3(F)[C@@H](O)C[C@]2(C)[C@@]1(O)C(=O)CCl | inactive |
| CC#CCC(C)[C@H](O)/C=C/[C@@H]1[C@H]2C/C(=C/CCCC(=O)O)C[C@H]2C[C@H]1O (some centres undefined) | inactive |
| NCCC[C@H](N)C(=O)O | inactive |
| CN1[C@@H]2CCC[C@H]1CC(NC(=O)c1nn(C)c3ccccc13)C2 (some centres undefined) | inactive |
| CS(=O)(=O)NC(=O)CCC/C=C\C[C@H]1C(=O)C[C@@H](O)[C@@H]1/C=C/[C@H](O)COc1ccccc1 | inactive |
| OC[C@@H](O)C(O)[C@H](O)CO | inactive |
| N[C@@H](C(=O)N[C@@H]1C(=O)N2C(C(=O)O)=C(CSc3cn[nH]n3)CS[C@H]12)c1ccc(O)cc1 | inactive |
| CC1(C)S[C@@H]2[C@H](NC(=O)Cc3ccccc3)C(=O)N2[C@H]1C(=O)O | inactive |
| COC(=O)[C@H]1[C@H]2C[C@@H]3c4[nH]c5cc(OC)ccc5c4CCN3C[C@H]2C[C@@H](OC(=O)/C=C/c2cc(OC)c(OC)c(OC)c2)[C@@H]1OC | inactive |
| Cn1nnnc1SCC1=C(C(=O)O)N2C(=O)[C@@H](NC(=O)[C@H](OC=O)c3ccccc3)[C@H]2SC1 | inactive |
| CC(C)(C)CC(=O)OCC(=O)[C@@]12OC(C)(C)O[C@@H]1C[C@H]1[C@@H]3CCC4=CC(=O)C=C[C@]4(C)[C@@]3(F)[C@@H](O)C[C@@]12C | inactive |
